# Reference: the supplement of paper PMC11150407
# Among all 3,000 compounds or so, about 45 (2%) showed an effect of 50% or more. Only a selection was taken, and strong results are over-represented in it overall.
# Tested on: MOLM1 and UCSD/AML1 (averaged)
# Experiment: cell viability relative to DMSO control (POC); higher = less growth inhibition
# Conditions: 1 µM; 72 h
# Description: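 Primary viability screen in the 3q26 EVI1-high AML cell lines MOLM1 and UCSD/AML1, compounds at 1 uM for 72 h. ATP CellTiter-Glo read-out given as percent viable over DMSO control (POC), averaged over duplicates. This mapping covers the TimTec NDL-3000 natural derivative library, whose compounds are identified by TimTec catalogue codes (ST...).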
row,Structure (SMILES),cell viability
1,CCN(CC)c1ccc2cc(-c3ccccc3)c(=O)oc2c1,96.9%
2,O=c1cc(-c2ccccc2Cl)oc2c(Br)cc(Cl)cc12,112%
3,COc1ccc2c(c1)c(CC(=O)NCc1ccccn1)c(C)n2C(=O)c1ccc(Cl)cc1,84.5%
4,CNC(=O)c1ccccc1NC(=O)C(=O)c1c[nH]c2ccccc12,111%
5,O=c1cc(O)c2cc(Cl)ccc2o1,101%
6,CN1CCN(Cc2c(O)ccc3cc(-c4nc5ccccc5s4)c(=O)oc23)CC1,101%
7,COc1cc(C(=O)Nc2ccc(CN3CCCC3)cc2)cc(OC)c1OC,87.4%
8,COc1cc(C(=O)NC2Cc3ccccc3NC2=O)cc(OC)c1OC (centres undefined),109%
9,COc1ccc(-c2nnc(SCc3nc4ccccc4[nH]3)o2)cc1OC,95.3%
10,COc1ccc(C(=O)CC2(O)C(=O)N(Cc3cccc4ccccc34)c3ccccc32)cc1OC (centres undefined),97.5%
11,CN(C)S(=O)(=O)Nc1ccc(S(=O)(=O)N2CCc3ccccc3C2)cc1,98.2%
12,CCOC(=O)/C=C1\NC(C)(C)Cc2cc3c(cc21)OCCO3,89.5%
13,COc1cc(C(=O)/C=C2\C(=O)Nc3ccccc32)cc(OC)c1OC,21.6%
14,COc1ccc(C(=O)c2sc(Nc3ccc(F)cc3)nc2N)cc1OC,101%
15,CCOC(=O)CC[C@@H](C)[C@H]1CC[C@H]2[C@@H]3CC[C@@H]4C[C@H](O)CC[C@]4(C)[C@H]3C[C@H](O)[C@]12C,86%
16,Cc1ccc2oc(C(Cl)(Cl)Cl)cc(=O)c2c1,26.6%
17,Cc1ncnc2nc[nH]c12,3.11%
18,Cc1ccc2oc(-c3ccccc3C)cc(=O)c2c1,21.6%
19,CCOC(=O)CCc1n[nH]c(=O)[nH]c1=O,88.1%
20,CCOC(=O)c1sc(NC(=O)/C=C/c2ccccc2)c(C(=O)OCC)c1C,96%
21,Cc1ccccc1C(=O)OCC1CCCN2CCCCC12.O.O.O.O.O.O.O=[N+]([O-])O.O=[N+]([O-])O.[Co] (centres undefined),104%
22,O=[N+]([O-])C1=Cc2ccccc2OC1c1ccc2c(c1)OCO2 (centres undefined),2.67%
23,CCOC(=O)c1c(CSCc2ccccc2)n(-c2ccccc2)c2cc(Br)c(OC)cc12,110%
24,Cc1cc2c(C(C)C)c(O)c(O)c(/C=N/N3CCN(C)CC3)c2c(O)c1-c1c(C)cc2c(C(C)C)c(O)c(O)c(/C=N/N3CCN(C)CC3)c2c1O,4.5%
25,COc1cc(OC)cc(C(=O)Nc2ccccc2C(=O)Nc2ccccc2Cl)c1,95.1%

row,Structure (SMILES),cell viability
1,O=C(/C=C/c1ccccc1)c1cc(O)ccc1O,93.7%
2,COc1ccc(NC(=O)CSc2nc3c(=O)[nH]cnc3n2-c2ccc(C)cc2)cc1OC,92.8%
3,CCC(O)/N=C/c1c(O)c(O)c(C(C)C)c2cc(C)c(-c3c(C)cc4c(C(C)C)c(O)c(O)c(/C=N/C(O)CC)c4c3O)c(O)c12 (centres undefined),88.9%
4,Cc1ccc2[nH]c(C)c(CCNS(=O)(=O)c3ccc4c(c3)OCCO4)c2c1,99.4%
5,C=CCN(C(=O)CSc1nc2ccccc2c(=O)[nH]1)c1ccccc1,88.4%
6,O=C(CCNc1cccc(Cl)c1)c1cc2ccccc2oc1=O,115%
7,COc1cccc(NC(=O)Cn2c(=O)cc(C(=O)N3CCCC3)c3ccccc32)c1,102%
8,COc1ccc2c(O)c([N+](=O)[O-])c(=O)oc2c1,105%
9,COc1cc(C(=O)N2CCOCC2)cc(OC)c1OC,98.2%
10,CC(NC(=O)c1ccccc1)C(=O)O (centres undefined),99.5%
11,C=C(C)C1CCC2(C)CCC3(C)C(CCC4C5(C)CCC(OC(C)=O)C(C)(C)C5CCC43C)C12 (centres undefined),102%
12,CCOC(=O)c1ccc2nc3c(=O)[nH]c(=O)nc-3n(CCc3ccc(OC)c(OC)c3)c2c1,99.7%
13,Cc1ccc2c(CN3CCN(Cc4ccc(Cl)cc4)CC3)cc(=O)oc2c1,96.2%
14,Cc1ccc(NC(=O)CSc2nc3c(=O)[nH]cnc3n2CC2CCCO2)c(Cl)c1 (centres undefined),98.7%
15,O=C(/C=C/c1ccc([N+](=O)[O-])cc1)c1cccc2ccccc12,32.8%
16,CCN(CC)CCC(=O)c1ccc(OC)c(OC)c1,98.6%
17,Cc1ccc(-n2c(SCC(=O)Nc3ccccc3C(F)(F)F)nc3c(=O)[nH]cnc32)cc1,108%
18,O=C(c1ccccc1)N1CCN(CC(O)Cn2c3ccccc3c3ccccc32)CC1 (centres undefined),99.4%
19,COc1ccc2oc(C(Cl)(Cl)Cl)cc(=O)c2c1,3.78%
20,O=C(/C=C/c1cccc(Cl)c1)c1ccc(OC(=O)c2cccc([N+](=O)[O-])c2)cc1,102%
21,CCOc1cc2c(cc1OCC)C(c1cccc(F)c1F)NCC2 (centres undefined),86.1%
22,COc1ccc(-c2cc(-c3ccc4c(c3)OCO4)[nH]c(=O)c2C#N)cc1,97.1%
23,Cc1ccc(-n2c(SCc3cn4ccccc4n3)nc3c(=O)[nH]cnc32)cc1,98.3%
24,O=C(CCNc1n[nH]c(=O)[nH]c1=O)N/N=C/c1cccnc1,93%
25,COc1ccc(C(=O)N2CCN(Cc3cc(=O)oc4cc(C)ccc34)CC2)c(OC)c1,93%

row,Structure (SMILES),cell viability
1,COc1ccc(Br)cc1/C=C/C(=O)O,95.6%
2,COc1cc(C2C(C#N)=C(N)Oc3n[nH]c(C)c32)ccc1O (centres undefined),110%
3,Cc1ccc(-c2cc(=O)c3ccccc3o2)cc1,92.3%
4,COc1cc(C2C(C#N)=C(N)Oc3cc(N)ccc32)cc(OC)c1OC (centres undefined),13.5%
5,COc1cc(C(=O)Nc2ccc(C(=O)c3cccs3)cc2)cc(OC)c1OC,99.7%
6,CCC1C/C(=C\c2ccc(OC)cc2)C(=O)/C(=C/c2ccc(OC)cc2)C1 (centres undefined),12.8%
7,COc1cc(C(=O)N2CCCc3cccc(OCCNC(C)=O)c32)cc(OC)c1OC,98.7%
8,Cc1ccc(C)c(-c2nc(CSc3nc4c(=O)[nH]cnc4n3C)c(C)o2)c1,103%
9,COc1ccc(C2c3[nH]c4ccccc4c3CCN2C(=O)/C=C/c2ccc(OC)c(OC)c2)cc1 (centres undefined),81.9%
10,O=C(N/N=C/c1cc(N=Nc2cccc3ccccc23)ccc1O)c1ccc2c(c1)OCO2,64.5%
11,COc1ccc(C(=O)c2sc(Nc3cccc(F)c3)nc2N)cc1OC,96.9%
12,COc1ccc(/C=C/C(=O)c2ccc(O)cc2C)cc1,22.5%
13,COc1ccc(/C=C/C(=O)c2ccccc2)cc1COc1ccc(NC(C)=O)cc1,40%
14,Cc1ccc(N2C3=C(C(=O)CC(C)(C)C3)C(c3ccc(O)cc3)C3=C2CC(C)(C)CC3=O)cc1,89.8%
15,O=C(/C=C/c1ccccc1)c1ccc(O)cc1O,96.7%
16,N#CC1=C(N)Oc2cc(O)ccc2C1c1ccccc1 (centres undefined),104%
17,Cc1ccc2occ(C)c(=O)c2c1,98.5%
18,COc1cc(C2C(C#N)=C(N)Oc3n[nH]c(-c4ccccc4)c32)cc(OC)c1OC (centres undefined),100%
19,COc1cc(C(=O)Nc2ccc3c(c2)ncn3C)cc(OC)c1OC,19%
20,COC(=O)C1=C(C)NC2=C(C(=O)CCC2)C1c1cc(OC)c(OC)c(OC)c1 (centres undefined),94.9%
21,CCN(CC)c1ccc2cc(-c3ccc(OC)cc3)c(=O)oc2c1,88.7%
22,O=C(/C=C/c1ccc([N+](=O)[O-])cc1)NCc1ccc2c(c1)OCO2,97%
23,O=C(O)CNC(=O)c1ccc(Cl)cc1,108%
24,COc1ccc(OCc2cc(C=O)ccc2OC)cc1,107%
25,O=C(/C=C/c1cccc([N+](=O)[O-])c1)c1ccc2c(c1)OCO2,98.1%

row,Structure (SMILES),cell viability
1,CCOC(=O)C1=C(C)N(C)C(=O)NC1c1cc(Br)c(O)c(OC)c1 (centres undefined),116%
2,Cc1cc(=O)[nH]c(SCC(=O)Nc2cccc(C)c2C)n1,114%
3,COC(=O)c1cc(O)cc(O)c1,104%
4,COc1cc(C(=O)NC(C(=O)O)C(C)C)cc(OC)c1OC (centres undefined),103%
5,Cc1ccc2c(C)cc(=O)[nH]c2c1C,109%
6,CC(=O)OC1CC(n2cc(C)c(=O)[nH]c2=O)OC1CO (centres undefined),98.2%
7,COc1cc(/C=C/C(=O)c2ccc(C(=O)/C=C/c3cc(OC)c(OC)c(OC)c3)cc2)cc(OC)c1OC,106%
8,CC(C)C(=O)NCC(=O)NCC(=O)O,98.8%
9,CCOc1ccc2oc(=O)cc(CN3CCNCC3)c2c1,90.2%
10,CCc1ccc2oc(=O)cc(CN3CCN(Cc4nc(-c5ccc(C)cc5)oc4C)CC3)c2c1,96.3%
11,CC1CCc2nc(S[C@H]3CC(=O)[C@@H]4OC[C@H]3O4)nc(C(F)(F)F)c2C1 (some centres undefined),39.9%
12,CCOC(=O)[C@H]1CCC(=O)N1,17.6%
13,O=C(O)c1ccccc1-c1c2ccc(=O)c(Br)c-2oc2c(Br)c(O)ccc12,103%
14,O=c1[nH]c(=O)n(C2C[C@H](O)[C@@H](CO)O2)cc1I (some centres undefined),89.8%
15,COc1cc(OC)c(C(=O)/C=C/c2ccc(O)cc2)c(OC)c1,100%
16,CCn1c2ccccc2c2cc(/C=N/NC(=O)c3cc(OC)c(OC)c(OC)c3)ccc21,10.7%
17,CC(C)(C)c1ccc(C(=O)NCC(=O)O)cc1,95.9%
18,CC(=O)OCC1OC(OC(C)=O)C(OC(C)=O)C(OC(C)=O)C1OC(C)=O (centres undefined),109%
19,COc1ccccc1NC(=O)c1ccc2c(c1)OCO2,94.7%
20,COc1cc(OC)c(C(=O)/C=C/c2ccccc2)c(OC)c1,33%
21,COc1cc(C(=O)Nc2ccc3ncn(C)c3c2)cc(OC)c1OC,93.9%
22,O=c1c(O)c(-c2ccc(F)cc2)oc2cc(Cl)ccc12,100%
23,CCc1ccc(C2C(C#N)=C(N)Oc3cc(O)ccc32)cc1 (centres undefined),110%
24,CCCCCC1CCC(=O)N1CCN=Cc1c(O)c(O)c(C(C)C)c2cc(C)c(-c3c(C)cc4c(C(C)C)c(O)c(O)c(C=NCCN5C(=O)CCC5CCCCC)c4c3O)c(O)c12 (centres undefined),86.9%
